Rows were chosen to be rich in hits. Some 3.3% of all compounds tested hit in one or more screens of this group.
PLK1 inh – PLK1 (human) kinase inhibition | 97,000 tested, 0.53% active | inhibition, % at 10 µM | recombinant PLK1 kinase, TR-FRET peptide phosphorylation | AID 619 | P53350;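 active = inhibition of 50% or more in the single-concentration screen; inactive = inhibition below 50%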;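 note: 0% = DMSO max control and 100% = H-89 dihydrochloride min control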
ERb coact inh – blocks coactivator binding to human estrogen receptor beta; Q92731; TR-FRET ER-beta LBD / SRC1-Cy5 peptide binding; receptor agonist-loaded with 1 µM estradiol; inhibition, % at 25.6 µM; 86,000 tested, 1.3% active; AID 633;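 active = compounds whose percent inhibition of the receptor-coactivator binding signal exceeds about 50% in the single-dose screen, limit read from the data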;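 note: 0% = receptor plus peptide wells without compound and 100% = peptide-only wells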
Target sequence (Q92731 whole entry, looked up, the tested form may be a part): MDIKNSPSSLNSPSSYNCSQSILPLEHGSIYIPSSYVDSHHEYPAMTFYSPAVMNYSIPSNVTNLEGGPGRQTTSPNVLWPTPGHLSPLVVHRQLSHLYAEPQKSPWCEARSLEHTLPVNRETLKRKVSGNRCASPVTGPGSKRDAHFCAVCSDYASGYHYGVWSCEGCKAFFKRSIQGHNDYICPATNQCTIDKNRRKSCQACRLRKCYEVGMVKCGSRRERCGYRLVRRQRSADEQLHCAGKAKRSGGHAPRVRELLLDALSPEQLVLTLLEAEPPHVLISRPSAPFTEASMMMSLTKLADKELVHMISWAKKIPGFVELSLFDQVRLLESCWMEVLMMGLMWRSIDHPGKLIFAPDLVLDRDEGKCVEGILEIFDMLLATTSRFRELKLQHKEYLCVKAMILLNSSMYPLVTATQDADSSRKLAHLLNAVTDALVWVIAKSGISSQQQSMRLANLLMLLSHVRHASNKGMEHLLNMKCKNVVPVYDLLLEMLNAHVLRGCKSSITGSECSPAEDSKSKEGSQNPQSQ
ERa coact pot – enhances coactivator binding to human estrogen receptor alpha; P03372; TR-FRET ERalpha-LBD/SRC-Cy5 coactivator binding, 2 h; 100 = basal binding, no effect; coactivator binding (% of control), % at 25.6 µM; 86,000 tested, 1.3% active; AID 639; in the data active = activity above about 200%;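 note: binding measured in presence of low estradiol as agonist stimulus; 0% = peptide alone without receptor and 100% = receptor with peptide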
ERa SRC1 inh – ER-alpha (human) coactivator binding inhibition; P03372; TR-FRET ER-alpha LBD / SRC-1 peptide, estradiol-bound; inhibition, % at 25.6 µM; 86,000 tested, 1.7% active; AID 629; in the data active = inhibition above about 50%;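 note: 0% = receptor plus peptide control and 100% = peptide only without receptor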
Smad3 FoxH1 inh – blocks human Smad3 binding to FoxH1 peptide. 88,000 tested, 0.29% active. TR-FRET Smad3/Dy647-FoxH1 peptide binding, europium anti-His. inhibition, % at 25 µM;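 active = compounds that reduce the energy-transfer binding signal between the protein and its labelled peptide by more than half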;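 note: 0% = Smad3 plus labelled peptide maximal FRET and 100% = peptide-only background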
PLK1 PBD inh – blocks phosphopeptide binding to human Plk1 polo box domain | Plk1 PBD phosphopeptide binding, fluorescence polarization | 97,000 tested, 0.13% active | inhibition, %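 (tested at about 20 µM)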; in the data active = inhibition above about 34%, passing the limit was not always enough
* hit, by the source's call; · = no result shown; [ ] = remark or other dose.

SMILES	PLK1 inh	ERb coact inh	ERa coact pot	ERa SRC1 inh	Smad3 FoxH1 inh	PLK1 PBD inh
COc1ccc2nc3oc(C(=O)N4CCN(c5cccc(Cl)c5)CC4)cc3cc2c1	-1.2	35.4	113.2	62.1*[fluorescence artefact?]	-10.6	0.9
CCOC(=O)CCn1cc(F)c(=O)n(Cc2ccccc2)c1=O	-10.5	1.9	238.1*[fluorescence artefact?]	-5.1	2.4	-2.3
Cc1cc(Cc2cc(Cc3cc(C)cc(C(C)(C)C)c3O)c(C)cc2C)c(O)c(C(C)(C)C)c1	·	·	·	·	-7.8	·
CC(C)c1nnc(NC(=O)Cc2cccs2)s1	·	24.0	88.9	12.7	-3.9	·
C=CCn1c(=O)c(C#N)cc2c(=O)n3ccccc3nc21	5.4	56.9*	40.5	55.5*	7.8	6.8
Cc1nn(Cc2ccccc2Cl)c(C)c1C(=O)NCc1ccco1	-4.0	79.0*	106.4	3.4	4.0	11.8
O=C(Nc1ccsc1C(=O)NC1CCCCC1)c1ccccc1	-5.7	·	·	·	·	-0.5
O=C(O)[C@@H]1[C@H](C(=O)NCc2cccnc2)[C@@H]2CC[C@H]1O2	·	·	·	·	-4.4	·
O=C(CCN1CCN(c2ccc(Cl)cc2)CC1)Nc1nccs1	61.8*	-18.5	107.3	-12.1	8.8	1.4
CN1CCCc2cc(C=O)ccc21	-3.1	-2.2	98.8	-1.8	-2.8	21.2
CC(C)CCNC(=O)C(c1cccnc1)N(CCc1ccccc1)C(=O)Cn1nnc2ccccc21 (stereo not given)	-10.2	-6.7	117.6	-4.0	55.4*	-0.1
CCCn1c(=N)c(C(=O)NCc2ccc3c(c2)OCO3)cc2c(=O)n3cccc(C)c3nc21	-20.2	53.4*[fluorescence artefact?]	26.0	78.7*[fluorescence artefact?]	2.9	8.4
NCc1nnn(Cc2ccccc2)c1N	·	·	·	·	1.3	·
COc1ccc(CCNS(=O)(=O)c2ccc3c(c2)n(C)c(=O)c(=O)n3C)cc1OC	-2.5	·	·	·	·	-17.6
COC(=O)Nc1c(-c2ccccc2)nc2ccc(C)cn12	·	83.0*	100.5	2.8	1.3	·
CCOC(=O)Cc1cc(=O)n2[nH]c(-c3ccc(C)cc3)cc2n1	-3.8	56.3*	81.9	72.5*	-2.3	-19.4
O=C(O)CCCSc1nc2ccccc2s1	·	·	·	·	-5.0	·
Clc1ccc(-c2nc3n(n2)Cc2ccccc2-3)cc1	-6.2	15.8	288.6*	20.8	19.0	13.4
CCn1c(Cc2ccccc2)nnc1SCC(=O)Nc1ccc2c(c1)OCCO2	-10.3	-0.5	109.9	6.2	-6.7	25.4
CCOC(=O)COc1cccc2c(=O)n(CC(=O)N3CCCc4ccccc43)ccc12	-22.9	50.6*[fluorescence artefact?]	97.3	9.8	-7.8	-1.4
CCCc1cc(=O)oc2cc(OCC(=O)N3CCc4ccccc43)ccc12	-9.1	20.3	335.0*[fluorescence artefact?]	11.6	-124.6	14.0
Cc1ccc(C(=O)Nc2nc(-c3cccnc3)cs2)o1	5.5	50.6*	58.6	47.5	-4.0	-5.1
N#Cc1cc2ccccc2nc1SCc1ccccn1	-9.3	-3.7	84.7	-8.8	10.7	15.4
CN(C)c1ccc(N2CN=C3SCC(=O)N3C2)cc1	5.0	86.0*[fluorescence artefact?]	92.4	19.7	-11.9	-14.7
O=C(NCCN1CCCC1)c1ccc(Cn2c(=S)[nH]c3cc4c(cc3c2=O)OCO4)cc1	-2.8	45.1	144.6	70.1*[fluorescence artefact?]	-7.8	16.7
SMILES	PLK1 inh	ERb coact inh	ERa coact pot	ERa SRC1 inh	Smad3 FoxH1 inh	PLK1 PBD inh
CC(C)CSc1nc2c(c(=O)[nH]c(=O)n2C)n1CC(O)COc1cccc2ccccc12 (stereo not given)	-2.2	56.0*	75.4	13.0	-12.2	-33.1
COC(=O)c1cc(OC)c(OC)cc1NC(=O)c1c(-c2ccccc2Cl)noc1C	2.9	7.3	123.8	0.2	-6.2	-4.3
N=c1c(S(=O)(=O)c2ccccc2)cc2c(=O)n3ccccc3nc2n1Cc1ccco1	-7.8	79.2*[fluorescence artefact?]	48.9	76.1*[fluorescence artefact?]	-0.8	-8.6
CSc1ccc(NC(=O)[C@H]2CCCC[C@@H]2C(=O)O)cc1	·	·	·	·	-5.9	·
CN1CCN(c2ccncc2S(=O)(=O)N2CCN(C)CC2)CC1	·	·	·	·	10.0	·
CCc1ccc(S(=O)(=O)c2n[nH]n3c2nc(=O)c2ccccc23)cc1	-11.2	7.4	560.5*[fluorescence artefact?]	6.3	-2.7	-7.7
O=C(Nc1c(C(=O)O)oc2ccc(Br)cc12)c1ccccc1	50.6*	-3.1	103.3	-6.0	11.5	0.7
Cc1nc2c(c(=O)n1Cc1ccccc1Cl)c1nc3ccccc3nc1n2Cc1ccco1	·	26.1	167.9	32.3	1.1	·
CCOc1ccc(NC(=O)c2ccc(S(=O)(=O)N(C)C)cc2)cc1	·	-6.1	111.9	5.2	0.4	·
C[N+](C)(C)/N=C/c1ccc(O)c(O)c1	·	·	·	·	12.5	·
O=C(CC1Oc2ccccc2NC1=O)NC1CC1 (stereo not given)	-0.9	22.4	91.9	13.5	-7.7	-10.0
CN1CCC[C@H](C(=O)OCC(=O)[C@]2(O)CC[C@@H]3[C@H]4CCC5=CC(=O)CC[C@@]5(C)[C@@H]4[C@@H](O)C[C@]32C)C1	·	·	·	·	2.8	·
O=C(Nc1nc(-c2ccncc2)cs1)c1ccco1	9.4	49.2	-0.6	98.0*[fluorescence artefact?]	2.0	24.2
O=S(=O)(c1cccc(-c2cn3cccnc3n2)c1)N1CCCCCC1	-6.6	31.6	123.6	58.0*	-5.4	-2.1
Cc1sc2ncnc(SCC(=O)c3ccc(Cl)s3)c2c1C	-5.4	-2.7	243.1*	-0.4	-88.3	-23.2
Nc1nc(SCC(=O)C2CCC(Br)CC2)c2[nH]cnc2n1 (stereo not given)	·	·	·	·	8.3	·
O=C1CCC(=O)N1c1ccccc1-c1ccccc1	3.3	0.2	117.5	-4.1	-0.1	27.6
CC(NC(=O)c1cccnc1)C(c1cccs1)N1CCN(C)CC1 (stereo not given)	-16.6	-2.8	103.0	-6.1	-2.2	20.6
Cc1ccc(-c2noc(CSc3nnc(Cc4ccccc4)n3-c3cccc(C)c3)n2)cc1	-6.0	-0.4	75.7	-4.7	20.0	12.1
O=C1CN(C(=O)COC(=O)C23CC4CC(CC(O)(C4)C2)C3)c2ccccc2N1	0.8	5.2	103.1	0.3	-2.0	-16.2
Cc1ccc(S(=O)(=O)c2cc3c(=O)n4ccccc4nc3n(Cc3ccco3)c2=N)cc1C	1.3	50.2*[fluorescence artefact?]	38.4	74.8*[fluorescence artefact?]	-9.5	-12.2
CSc1nc2sc3c(c2c(=O)n1C)CCCC3	·	1.0	99.8	3.9	6.3	·
O=C(NCCO)c1ccc(Cl)c(Cl)c1	·	-2.7	102.8	7.1	0.0	·
Cc1ccc(-n2c(SCC(=O)NCc3ccco3)nc3sc4c(c3c2=O)CC(C)(C)SC4)cc1	-18.6	14.4	139.4	4.9	-55.9	-15.3
O=C(Nc1cccnc1)c1ccc(S(=O)(=O)N2CCCCCC2)cc1	-4.1	46.6	20.7	51.7*[fluorescence artefact?]	6.7	24.4
COC(=O)Nc1c(-c2ccccc2)nc2ccccn12	-7.9	-8.5	105.6	-19.8	9.2	3.3
c1ccc2c[n+](CCCC[n+]3ccc4ccccc4c3)ccc2c1	·	·	·	·	50.6*	·

Screening results (PubChem BioAssay)
